Test results taken from the supplement of paper PMC11417369.
± gives the standard deviation of the averaged measurements. Whole data set: some 25,000 sequences, median “ln(normalized median fluorescence intensity)” near 10, cut for the highest 2% near 12. This excerpt belongs to a sample that is enriched for the highest values.

These sequences were tested on PfAP2-G AP2 domain (GST-tagged) (assay: gcPBM binding intensity (ln(normalized median fluorescence intensity)); higher = stronger DNA binding).
Outline: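 Binding intensity is the highest Masliner-normalised natural-log median intensity over replicate spots in either probe orientation. To obtain it, GST-tagged P. falciparum DNA-binding domains made in E. coli were incubated for 1 h on an Agilent 4 × 180k array of primer-extended double-stranded 36-bp intergenic genomic probes plus negative controls. Detection used Alexa488 anti-GST antibody with scanning at 488 nm.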

| Sequence | gcPBM binding intensity (ln) |
| --- | --- |
| TAAAATTTTGTTTGTTGTACTTATTTTCGTGTCAAC [XGTACX_site8277] | 11.6 ± 1 |
| ATTTTTTTTTAATGCAAAAGGTGATGATCGGTCATA [CACACA_negctrl_site959] | 10.2 ± 0.35 |
| TGTGTAGCTAGGGGGTTGCTAATTTTTGTTTTGACC [CACACA_negctrl_site634] | 10.9 ± 0.57 |
| AAAAAAAAAAAAAAAACACACAATAAAGTAAAATTT [CACACA_site135] | 10.15 ± 0.049 |
| TAAAATTTTTGTTTTTGTACGAAACATCAATTTTAC [XGTACX_site4963] | 10.7 ± 0.34 |
| TATATACAATATAGGTGTACATTTTTTTATCTATTT [XGTACX_site8431] | 11.3 ± 0.69 |
| TAATATATTAATATATGTACGTATTTTTATTAATAT [XGTACX_site5346] | 11.6 ± 0.93 |
| TATATATACATATACACACACACACCCATATATATA [CACACA_site2246] | 10.1 ± 0.2 |
| TATTTATAATAGTGTACACAATTATAAACTGAATAT [CACACA_site6041] | 11.7 ± 0.89 |
| AATAAACATAGATGTACACACATATACAGATATATA [CACACA_site5570] | 11.5 ± 1 |
| TAGAATAATCTATAAACACACAAACACAACAAAAGA [CACACA_site7861] | 10.3 ± 0.32 |
| ATGGTATCTTTTAGAAGTACATCATGATAATAATTT [XGTACX_site5544] | 11.7 ± 0.91 |
| ATCATATGTATGGTGGTGCATTATGCATGAATTTTA [GTGCAC_site9798] | 10.1 ± 0.18 |
| TATATTTATTTTCTGTGTACACATATGTTGTGTATT [XGTACX_site7640] | 11.6 ± 1 |
| TAAATTAAGAATTTTACACACATTAAATAAAAAAAA [CACACA_site3638] | 9.805 ± 0.078 |
| TATATATATATATTGACACACATGTATTTCAATATT [CACACA_site2832] | 10.1 ± 0.21 |
| AAAAAATGAAAAAACTGTACGCAATTTTGTTTTTAT [XGTACX_site2299] | 11.7 ± 1.2 |
| ATATATATATATATATGTACATATGTTAATCTGCAT [XGTACX_site1068] | 11.2 ± 0.7 |
| TAATATAGTATAGTATGTACATATAATTAGAATATT [XGTACX_site4053] | 11.3 ± 0.77 |
| ATATAAAACAACGGGTGTACAAAAAAATAAATAATA [XGTACX_site4094] | 11.3 ± 0.76 |
| TTTTTTTTTTTTTTTTGTACATAATTATATATTTAC [XGTACX_site7540] | 10.9 ± 1 |
| TATTCGTGCAATAGTAGTACACTTAAAAATTATTCA [XGTACX_site269] | 11.6 ± 1.1 |
| TTTTCAAAATGTTGTACACACAAAAAAAAAAAAAAA [CACACA_site1550] | 11.5 ± 1 |

| Sequence | gcPBM binding intensity (ln) |
| --- | --- |
| AACACCAAACAAAGGTGTACATATAGGAAAAAATCT [XGTACX_site1006] | 11.3 ± 0.81 |
| TTATAATTTTTCTATTGTACATTTAATAATATATAT [XGTACX_site7326] | 10.9 ± 0.47 |
| GTTTGTATAGGTTCATGTACAAAAAAAAAAAAAAAA [XGTACX_site537] | 11 ± 0.83 |
| GTATATTTCTTTAAATGTACACATTTTTTTAAAGAG [XGTACX_site1225] | 11.4 ± 0.98 |
| GACATTTCTTGGGATACATGCATGTCCCAGAACAAA [TGCATGCA_site271] | 10.6 ± 0.4 |
| AATTATAATAATAATAGTACATAAGTATATAAATAA [XGTACX_site2400] | 11 ± 0.62 |
| ATAAATAAGATACGTACACACATATACAAAATATAC [CACACA_site3661] | 11.5 ± 0.95 |
| GAAAGAATAAAATAAACATGCAAATAAAACATAAAA [TGCATGCA_site471] | 9.81 ± 0.2 |
| AAAATTATTAAATATGTACACACGTACATTTTATAA [CACACA_site8750] | 11.6 ± 0.88 |
| AAAAAATTCTGGTACTGTACACATTTTTTTAAATTT [XGTACX_site6904] | 11.7 ± 1 |
| ACAAGTTAAAATATTACACACATATAAATATATATA [CACACA_site3132] | 9.84 ± 0.099 |
| ATAAATTGTTCTTTTTGTGTAAACAGAATATTAAAA [CACACA_negctrl_site1022] | 10.1 ± 0.21 |
| TTAACATAAATTGTGTCATTTTTTTTTTTTTTTTTA [CACACA_negctrl_site1221] | 9.725 ± 0.021 |
| AATATATAAATTGACACACACATATATACATATATA [CACACA_site1213] | 10.1 ± 0.11 |
| TATTTTTCCATTGGGGGTACATGTGTTATATTTATT [XGTACX_site5914] | 11.7 ± 0.88 |
| TTCTTTAAAATATTATGTACACATTGCGAACAGTTT [XGTACX_site5418] | 11.7 ± 1 |
| TATATAATGGTAAAAACACACAAATATGAAGATGTT [CACACA_site722] | 9.87 ± 0.16 |
| TTATTTCTACCTTTTTGTACACATTATTATGAAACC [XGTACX_site5325] | 11.3 ± 0.81 |
| AAAAAAAAAGGTACTACACACTATTCTCAATAGAAA [CACACA_site6193] | 11.1 ± 0.86 |
| AGGTCTATATAATAAGTGCATTTTTTTTTTTTTTTT [GTGCAC_site9664] | 10.2 ± 0.26 |
| AATTTATTTTTTTAATGTACATATGGTATAAATATA [XGTACX_site8012] | 11.3 ± 0.79 |
| CCTTATACGATATTATGTACGCATATGTGCATTTTT [XGTACX_site1570] | 11.5 ± 1 |
| TAATATTCAATTATACGTACACATATATATATATAT [XGTACX_site4245] | 11.8 ± 1.1 |

| Sequence | gcPBM binding intensity (ln) |
| --- | --- |
| TTTAAATATATTCAATCACACACATTCGTTTTTTTT [CACACA_site7962] | 9.77 ± 0.24 |
| TAAAAAAAATACAAAAGTACACAAAATTATACGTTA [XGTACX_site4656] | 11.5 ± 0.96 |
| GTTTTCTAGTGGGGGTGTACATATTTATATTTAATA [XGTACX_site8378] | 11.7 ± 0.86 |
| ATAAATACTTTTTGGTGTACACTTTTAAATGAAAAA [XGTACX_site3042] | 11.8 ± 1 |
| TAAAATAATACAAAATGTACAAAATTTACAAAATGT [XGTACX_site3541] | 10.5 ± 0.28 |
| TTTTCTAAATAAATAGTGCATTTATTATATATACAT [GTGCAC_site9766] | 9.97 ± 0.13 |
| GCAAATGTGAAAACGTGTACACATTTTATTTAATTT [XGTACX_site8000] | 11.7 ± 1 |
| CCCCCCCACAGACACACACACATACATACCACATAT [CACACA_site2306] | 11.8 ± 0.76 |
| TTTGAACTTTTATATACACACATTATTATAGTATAG [CACACA_site6851] | 10.04 ± 0.071 |
| AAAAAAAAAAGAAAGAGTACTTTTTCAATACATATA [XGTACX_site2468] | 11.1 ± 0.7 |
| ATAACATACATAACAACACACAATATTTATATGTAT [CACACA_site210] | 9.85 |
| CAAACCCACCAACACACACACACAAAAATGATTAAA [CACACA_site2432] | 10.2 ± 0.35 |
| TTATTAAATATGTACACACGTACATTTTATAAATGA [CACACA_site2387] | 11.7 ± 1.1 |
| AAAAAAAAAAAAAAAAGTACACATCATTTTATGAAA [XGTACX_site1402] | 11.7 ± 0.76 |
| TATATAAACATCGGTAGTACACACATTCATGTATTT [XGTACX_site6443] | 11.5 ± 0.71 |
| AATATTTATTTTACATGTACTTATTTTTCTTTTAAC [XGTACX_site3631] | 11.4 ± 0.88 |
| TATATTATTATGCATAGTACGTACTGTGATAAGAAT [XGTACX_site2956] | 11.4 ± 0.8 |
| TTTAAAGTAATAAAGTGTACAAAAATAAATTCAGCT [XGTACX_site8651] | 11.2 ± 0.67 |
| TATTCCAAAAATGTGTGTACATAAATACAATATTAT [XGTACX_site2653] | 11.4 ± 0.89 |
| TATATTTAACATACTTTTTTTTTTTTTTTTTTTTTT [CACACA_negctrl_site938] | 10.9 ± 0.45 |
| TTATTAAAACAAAATGTACACACATATAATTTAATG [CACACA_site8193] | 11.3 ± 0.73 |
| AATATTTATATTTAGTGTACAGAAATAAAAAAAAAA [XGTACX_site6066] | 11.3 ± 0.93 |
| AAAAAAAAAAAAAAAAGTACAGACGTCAAAAAAAAA [XGTACX_site4817] | 11.6 ± 0.76 |

| Sequence | gcPBM binding intensity (ln) |
| --- | --- |
| AAAAAAAAAAAAACAAGTACAAAGGATAGAAAAAAA [XGTACX_site4133] | 11.2 ± 0.71 |
| TAGTATTGTAAAAAAAAAAAAGAAAAAAAAAAAAAA [CACACA_negctrl_site977] | 9.68 ± 0.15 |
| TTATTAAAAATGTATTGTACAAATTTATTAGTAAAT [XGTACX_site4799] | 11 ± 0.52 |
| TGGAATAATCCGCGTACACACATATATATATTAAGA [CACACA_site4253] | 11.6 ± 0.87 |
| ATCTTATCATTTTAAAGTACATAATTAATTCTTTTT [XGTACX_site3999] | 11.2 ± 0.67 |
| ATAACATAAGGAAATACACACATATATAAGTATATA [CACACA_site778] | 10.02 ± 0.021 |
| ATGTTATATATGTATTGTACGTATTTTGTATATTAT [XGTACX_site6607] | 11.6 ± 1.1 |
| ATATACATAATCTTCTTGCACTTTTTTTTTTTTTTT [GTGCAC_site9410] | 10.3 ± 0.22 |
| GGTATATAAAAATATTGTACTTAAAAAAATATGTAT [XGTACX_site6253] | 11.4 ± 0.99 |
| TATATTATGACCACCACACACCTATACACATAACAT [CACACA_site7199] | 11.4 ± 0.91 |
| AAAAATAGTATAAGTAGTACAACTGAAAAGTTATGT [XGTACX_site7488] | 11.6 ± 0.86 |
| TTTTCTCAATTTTGGTGTACTTTTTTCTTAACACAT [XGTACX_site8918] | 11.7 ± 1 |
| ATATATCATCATGTATGTACACACATACATATATTA [XGTACX_site2814] | 11.2 ± 0.74 |
| ATATAATATATATGGTGTACATTTTTTAGTGCTATT [XGTACX_site1662] | 11.4 ± 0.76 |
| TTTTTTGCTAAGTGTACACAAATGTTTATTAATTTA [CACACA_site5859] | 11.7 ± 1 |
| CAAAAATAAATATAAACACACAATAAATAAATAAAT [CACACA_site891] | 9.74 ± 0.057 |
| ATATATTTTCAAAAAAGTAAATCAAAATAAATATAT [TGCATGCA_negctrl_site319] | 9.84 ± 0.085 |
| GTTGGGTAATTCGTAACACACATAAAATATATATAA [CACACA_site3986] | 10.13 ± 0.099 |
| TGTACGAGTCGTAGAGTGCAGTCTGGAGAAACGTAC [GTGCAC_site9682] | 11 ± 0.47 |
| TAAAAAAAAATAAAAAGTACATATATATATATATAT [XGTACX_site1155] | 11.1 ± 0.86 |
